Records with an inconclusive call do not appear. Unmarked numbers belong to inactive results. Calls of active or inactive are those of the source. The call rests on the fitted dose curve. Positions of bridges follow the written chain, without caps; N, C: chain ends. Non-standard residues stand in square brackets, D forms with d. Residues, ends and D or L forms follow the SMILES beside them. hArg = N=C(N)NCCCC[C@H](N)C(=O)O; Mpa = O=C(O)CCS
Assay: qHTS assay to identify small molecule agonists of the endoplasmic reticulum stress response signaling pathway - cell viability counter screen (AID 1159517); further: nearly all actives have a fitted effect of over 50% in size
Settings: ESRE-bla HeLa viability, CellTiter-Glo luminescence, 5 h; series mostly up to 61 µM
Text: U.S. Tox21 Program National Center for Advancing Translational Sciences [NCATS] NIH Chemical Genomics Center [NCGC] U.S. Environmental Protection Agency [EPA] National Institutes of Environmental Health Sciences [NIEHS] National Toxicology Program [NTP] U.S. Food and Drug Administration [FDA] Tox21 Assay Overview: Endoplasmic Reticulum (ER) plays an important role in cellular signaling, protein folding/maturation, stress response, lipid biosynthesis, calcium storage and release etc. Under stress conditions, proteins in ER misfold or unfold, and leading to the expression of ER stress responsive genes. ER stress has been associated with a variety of pathophysiological conditions such as cancer, inflammation, neurodegenerative diseases, diabetes, ischemic heart disease etc. To identify the compounds that induce ER stress response, an ER stress reporter cell line, CellSensor ESRE-bla HeLa (Life Technologies, Carlsbad, CA) containing a beta-lactamase reporter gene under control of the Endoplasmic reticulum Stress Response Element (ESRE) was used to screen Tox21 10K compound library. The cytotoxicity of the Tox21 compound library against the ESRE-bla HeLa cell line was tested in parallel by measuring cell viability using the CellTiter-Glo assay in the same wells.
Tox21 Assay Protocol Summary: ESRE-bla HeLa cells were dispensed at 1,500 cells/6 uL of assay medium per well into black wall/clear-bottom 1536-well plates using a Multidrop Combi (ThermoFisher Scientific, Waltham, MA) dispenser. After the assay plates were incubated at 37 C and 5% CO2 for an overnight, 23 nL of compounds dissolved in DMSO, positive controls or DMSO only was transferred to the assay plate by a Pintool station (Kalypsys, San Diego, CA). The assay plates were incubated at 37 C and 5% CO2 for 5 hr. One uL of LiveBLAzer B/G FRET substrate (Life Technologies) was added using a FRD (Flying Reagent Dispenser, Aurora Discovery, San Diego, CA) and the plates were incubated at room temperature for 2 hr. Fluorescence intensity (405 nm excitation, 460 nm and 530 nm emissions) was measured using an Envision plate reader (PerkinElmer, Shelton, CT). For cytotoxicity, 4 ul/well of CellTiter-Glo reagent was added into the assay plates using an FRD. After 30 min incubation at room temperature, the luminescence intensity was measured using a ViewLux plate reader (PerkinElmer).
In the case of `CO/N=C(/C(=O)N[C@@H]1C(=O)N2C(C(=O)[O-])=C(C[n+]3ccn4ncccc43)CS[C@H]12)c1nsc(N)n1`, the outcome is reported as “inactive”. For `O=C(O)CONC(=O)c1ccccc1`, the outcome was “inactive”. For `O=C(O)CCCCCC(=O)O`, the outcome was “inactive”. With `O=[N+]([O-])c1c(Cl)cc(Cl)cc1Cl` the outcome was “inactive”. In the case of `NC(=O)[C@@H]1CSSCCC(=O)N[C@@H](CCCCN=C(N)N)C(=O)NCC(=O)N[C@@H](CC(=O)O)C(=O)N[C@@H](Cc2c[nH]c3ccccc23)C(=O)N2CCC[C@H]2C(=O)N1` ([Mpa][hArg]GDWPC-NH2; disulfide 1-7), the outcome is reported as “inactive”. With `CCCCCCCCCCCCCCC(=O)NC(CO)CCCCCCCCCCCCCC` (stereo not given) the outcome was “inactive”. `N[C@@H](Cc1ccc(O)cc1)C(=O)O` showed an activity change, negative = cytotoxicity of 2.71% [at 6.95 µM]. For `CC(C)OC(=O)OCOP(=O)(CO[C@H](C)Cn1cnc2c(N)ncnc21)OCOC(=O)OC(C)C`, the outcome was “inactive”. In the case of `NCc1ccc(S(N)(=O)=O)cc1`, the outcome is reported as “inactive”. With `O=Cc1cc2ccccc2o1` the outcome was “inactive”. For `C=CCSSCCC`, the outcome was “inactive”. For `COC(=O)CCCCC(CCSS/C(CCO)=C(\C)N(C=O)Cc1cnc(C)nc1N)SC(C)=O` (stereo not given), the outcome was “inactive”. With `O=C(Cn1ccnc1[N+](=O)[O-])NCc1ccccc1` the outcome was “inactive”. With `CCCCC1CCC(O)CC1` (stereo not given) the outcome was “inactive”. For `CCC(C)OC(C)CC` (stereo not given), the outcome was “inactive”. With `CC(C)NCC(O)c1ccc2ccccc2c1` (stereo not given) the outcome was “inactive”. For `CC/C=C\CCOC(=O)c1ccccc1O`, the outcome was “inactive”. For `O=C(Cl)c1ccccc1[N+](=O)[O-]`, the outcome was “inactive”. With `CC(=O)c1cc(C)oc1C` the outcome was “inactive”. With `CC(=O)O[C@@H]1CC2CCC1(C)C2(C)C` (stereo not given in full) the outcome was “inactive”. For `CC(=O)O[C@H]1C[C@@H]2CC[C@@]1(C)C2(C)C`, the outcome was “inactive”. In the case of `CN(C)CCN(C)CCO`, the outcome is reported as “inactive”. In the case of `C[C@H]1[C@@H](c2ccccc2)NC(=O)N1C`, the outcome is reported as “inactive”. In the case of `O=C(CCCCC(=O)Nc1c(I)cc(I)c(C(=O)O)c1I)Nc1c(I)cc(I)c(C(=O)O)c1I`, the outcome is reported as “inactive”. For `CC(=O)OC1CCCCC1C(C)(C)C` (stereo not given), the outcome was “inactive”. With `CCCC(=O)OC/C=C(\C)CCC=C(C)C` the outcome was “inactive”. With `CC(=O)CCc1ccc(OC(C)=O)cc1` the outcome was “inactive”. For `CCCCCC(C)O` (stereo not given), the outcome was “inactive”. With `CC(C)c1ccc(C=O)cc1` the outcome was “inactive”. For `CCCc1ccc(O)cc1`, the outcome was “inactive”. With `CC12CCC(C1)C(C)(C)C2O` (stereo not given) the outcome was “inactive”. With `CC1(C)Cc2cccc(N)c2O1` the outcome was “inactive”. With `Cc1c(N)cccc1Cl` the outcome was “inactive”. In the case of `Cc1c(NC(=O)c2cccnc2)c(=O)n(-c2ccccc2)n1C`, the outcome is reported as “inactive”. With `Cn1nnc2c(C(N)=O)ncn2c1=O` the outcome was “inactive”. With `CCOC(CN1CCN(CC(C)C(=O)c2ccccc2)CC1)c1ccccc1` (stereo not given) the outcome was “inactive”. For `c1ccc(-c2nn[nH]n2)cc1`, the outcome was “inactive”. With `Cc1ccc(C)c([N+](=O)[O-])c1` the outcome was “inactive”. For `CCCC(=O)OCCC(C)CCC=C(C)C` (stereo not given), the outcome was “inactive”. For `CCN(CC)CCN`, the outcome was “inactive”.

Reference: PubChem BioAssay (Tox21)
On the % scale 0 is the no-effect control and ±100 the full control effect.
